According to PubChem BioAssay (NCATS):
Inconclusive results are not listed. The source made the active and inactive calls. The call rests on the fitted dose curve; in most records, active means well fitted inhibition curve with a large enough effect; inconclusive means small, poorly fitted or top-dose-only effect; inactive means flat fitted curve, though single readings scatter.

Experiments:
Test in all cases: Cytotoxic Profiling of Annotated Libraries Using Quantitative High-Throughput Screening (AID 1296008); further: nearly all actives have a fitted effect of over 60% in size
Conditions in all cases: Five cell lines viability, CellTiter-Glo ATP luminescence, 48-72 h; max response: stronger effect = lower value
[1] = system: CRL-7250
Method in brief: (§1)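 Cells exposed to compounds for 48 or 72 hr at 37 degrees Celsius. Viability read as ATP-coupled luminescence with CellTiter-Glo after 10 min at room temperature.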

[2] = system: HEK293
Method in brief: as §1

[3] = system: HaCat
Method in brief: as §1

[4] = system: KB-3-1
Method in brief: as §1

[5] = system: NIH3T3
Method in brief: as §1

Measured: max response
On the % scale 0 is the no-effect control and ±100 the full control effect.

Nc1ncnc2c1c(COc1cccc(Cl)c1)nn2C1CCOCC1
inactive: [1] -3.67% | [2] -4.69% | [3] | [4] | [5]

O=C(C[C@@H]1C(C(=O)O)=CO[C@@H](O[C@@H]2O[C@H](CO)[C@@H](O)[C@H](O)[C@H]2O)/C1=C\CO)OCCc1ccc(O)c(O)c1
inactive: [1] -2.34% | [2] 2.23% | [3] | [4] 9.2% | [5]

CC1(C)C[C@@H]2[C@H](C1)[C@@]1(C)C[C@]13C(O)OC[C@]3(O)[C@H]2O (stereo not given in full)
inactive: [1] -3.6% | [2] -0.838% | [3] | [4] | [5]

O=C(O[C@H]1[C@H](Oc2ccc(O)cc2CO)O[C@H](CO)[C@@H](O)[C@@H]1O)c1ccccc1
inactive: [1] -4.77% | [2] -1.69% | [3] | [4] | [5] 2.07%

CC1=CC2=C(C)C(=O)[C@](C)(O)[C@H](O)C2=CO1
inactive: [1] -8.59% | [2] 3.6% | [3] | [4] 6.84% | [5] -3.34%

COc1cc(CO)cc(OC)c1O[C@@H]1O[C@H](CO)[C@@H](O)[C@H](O)[C@H]1O
inactive: [1] -11.4% | [2] -2.97% | [3] | [4] 4.69% | [5]

CC/C=C\[C@H](O)[C@H](O)C1=C(C)C(=O)[C@]2(O1)C(=O)N[C@@](O)(C(=O)c1ccccc1)[C@@H]2O
inactive: [1] | [2] 2.91% | [3] -6.31% | [4] | [5]

C[C@@H]1O[C@@H](OC2C(CO)OC(OCC3OC(OC(=O)[C@]45CCC(C)(C)CC4C4=CCC6[C@@]7(C)CC[C@@H](O)[C@](C)(C(=O)O)C7CC[C@@]6(C)[C@]4(C)CC5)C(O)C(O)C3O)C(O)C2O)[C@H](O)[C@H](O)[C@H]1O (stereo not given in full)
inactive: [1] | [2] 2.84% | [3] | [4] -3.25% | [5] -0.476%
